Compounds with a hit are over-represented: about 4% of the library has one in this group of screens.
VHR inh abs – VHR1 phosphatase inhibitors, primary screen, biochemical, absorbance, uHTS. Dual specificity protein phosphatase 3 (Homo sapiens), P51452. recombinant VHR phosphatase, pNPP absorbance. inhibition, % at 13.3 µM. actives 0.52% (n = 290,000). AID 1654, 2009; in the data active = inhibition above about 50%
Target sequence (P51452 whole entry, looked up): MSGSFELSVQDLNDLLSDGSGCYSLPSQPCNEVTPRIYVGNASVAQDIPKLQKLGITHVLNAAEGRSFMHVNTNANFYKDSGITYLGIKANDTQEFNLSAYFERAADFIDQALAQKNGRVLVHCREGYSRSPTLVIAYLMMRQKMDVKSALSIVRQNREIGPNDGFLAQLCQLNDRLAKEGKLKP
MazF activator – activators of E. coli MazEF toxin-antitoxin RNase, primary screen, biochemical, fluorescence, uHTS; FAM/BHQ RNA-DNA oligo cleavage fluorescence, 5 h; actives 0.32% (n = 350,000); Endoribonuclease toxin MazF (Escherichia coli (strain K12)), P0AE70; activation, % at 20 µM; in the data active = activation above about 50%
Target sequence (P0AE70 whole entry, looked up): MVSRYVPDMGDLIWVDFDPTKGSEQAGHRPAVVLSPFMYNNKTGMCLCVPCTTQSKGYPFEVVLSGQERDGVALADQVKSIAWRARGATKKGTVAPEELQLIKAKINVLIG
BoNT A protease – BoNT/A light chain protease inhibitors, primary screen, biochemical, flow cytometry, MLPCN library | actives 0.17% (n = 360,000) | multiplex microsphere protease substrate cleavage | Botulinum neurotoxin type A light chain protease (Clostridium botulinum A str. ATCC 3502) | inhibition, % at 10 µM | AID 588499, 2011; note: plate controls were buffer without enzyme for full effect and enzyme alone for no effect
Anthrax LF prot – Bacillus anthracis LF protease inhibitors, primary screen, biochemical, multiplex microsphere, MLPCN library. Lethal factor (Bacillus anthracis), P15917. multiplex microsphere protease cleavage assay. inhibition, % at 10 µM. actives 0.12% (n = 360,000); note: plate controls were buffer without enzyme for full effect and enzyme alone for no effect
BoNT-F LC inh – BoNT/F light chain protease inhibitors, primary screen, biochemical, flow cytometry, MLPCN library. Botulinum neurotoxin type F light chain protease (Clostridium botulinum). Multiplex microsphere protease cleavage assay. inhibition, % at 10 µM. actives 0.22% (n = 360,000); in the data active = inhibition above about 35%, passing the limit was not always enough; inconclusive = no clear call, values can overlap the other calls; note: plate controls were buffer without enzyme for full effect and enzyme alone for no effect
Autofluor counter – counter-screen for toxin protease inhibitors: compound fluorescence; compound autofluorescence counterscreen, microsphere flow cytometry; active compounds read high; fluorescence intensity (test concentration not listed); actives 3.1% (n = 360,000); AID 624483; in the data active = fluorescence intensity above about 16000; inconclusive = no clear call, values can overlap the other calls
Numbers without * were called inactive; ? = inconclusive; . = no result shown. Cut-off read from the data, not from the text of the source, unless noted: active = inhibition above about 30%; inconclusive = no clear call, values can overlap the other calls; inactive = below that.

SMILES | VHR inh abs | MazF activator | BoNT A protease | Anthrax LF prot | BoNT-F LC inh | Autofluor counter
O=C(N/N=C/c1ccc(N2CCOCC2)o1)c1ccccc1[N+](=O)[O-] | 5.0 | -5.7 | 0.1 | -0.2 | -2.2 | 2343
O=C(N/N=C/c1ccc(O)cc1O)c1ccc(NC(=O)C2CCCCC2)cc1 | 2.3 | 5.4 | 1.9 | 36.3* | 4.0 | 4739
COc1ccc(CCN(Cc2ccccn2)C(=S)Nc2ccccc2F)cc1OC | 20.7 | -10.6 | 0.1 | 0.0 | 2.6 | 4457
Cc1c(C(=O)Nc2cccc([N+](=O)[O-])c2)csc1-c1ccccc1 | 26.9 | 10.7 | -0.8 | -7.5 | -3.6 | 16284*
C=CCNc1nc(N2CCOCC2)c(C#N)c2c1CN(C)CC2 | -3.7 | 53.8* | -0.2 | -6.2 | -1.9 | 11311
CCOC(=O)C(C)(C)Sc1ncnc2nc[nH]c12 | 13.6 | 3.0 | ? | -0.6 | 2.7 | 23381*
CCOc1cc(/C=N/NC(=O)Cn2nc([N+](=O)[O-])cc2C)cc(Br)c1OCc1ccccc1C | 24.4 | 7.3 | -0.8 | -0.5 | -1.9 | 16860*
Cc1ccc(NC(=O)c2cnc(SCC(=O)NCC3CCCO3)n(C)c2=O)cc1C (stereo not given) | . | -0.4 | -2.0 | -6.3 | -1.5 | ?
O=C(CSC(=S)N1CCCC1)Nc1ccc(Br)cc1Cl | . | -1.6 | 2.0 | -1.1 | 34.9* | ?
CCN(CC)C(=O)CSc1nnc(-c2cc3ccccc3cc2O)n1CC | 7.1 | 2.9 | -3.2 | -3.5 | -7.1 | 23212*
Cc1cc(=O)oc2cc(OCC(=O)NCc3cccnc3)ccc12 | 4.5 | 2.7 | -1.7 | -3.2 | -6.1 | 23262*
Cc1ccccc1CN1C2=NCCN2c2ccccc21 | -10.2 | 2.7 | 0.0 | -0.9 | 3.3 | 3512
O=C(C1CC(c2ccccc2O)=NO1)N1CCCC1 (stereo not given) | 3.5 | -7.6 | 0.2 | -0.3 | 3.0 | 7759
O=C(CCNC(=O)c1ccco1)Nc1ccc(Cl)cc1 | 24.2 | 12.6 | -1.8 | -5.8 | -2.2 | 4737
CCOC(=O)c1c(C)oc2c1c(C(c1cccnc1)N1CCCCC1)c(O)c1ccccc12 (stereo not given) | 22.9 | -2.2 | 0.2 | 0.8 | -11.0 | 2682
COc1ccc(OC)c(CN2CCN(C(=O)COc3cccc(C)c3)CC2)c1 | 15.3 | 3.3 | -0.6 | -1.2 | 7.0 | 3278
CC(C)Cn1c(CN2CCN(C(=O)c3ccco3)CC2)nc2c1c(=O)n(C)c(=O)n2C | 15.2 | -5.8 | 0.2 | -3.9 | -0.2 | 3835
COc1ccc(CCN=CC2=C(O)CC(C)(C)CC2=O)cc1 | 31.5 | 6.3 | 1.4 | -0.5 | -12.4 | 4410
CC1CCCCC1NC(=O)c1cccc(S(=O)(=O)N2CCN(Cc3ccccc3)CC2)c1 (stereo not given) | . | -1.6 | 0.7 | -2.1 | 1.0 | 5149
CCCc1cc(Nc2c(C)n(C)n(-c3ccccc3)c2=O)n2c(nc3ccccc32)c1C#N | 26.3 | -8.7 | -2.0 | -0.1 | -4.5 | 22932*
COc1cccc(N(CC(=O)NC2CCCCC2)C(=O)Cn2nnc(-c3ccc(C)o3)n2)c1 | 20.6 | 11.1 | 0.0 | 2.1 | 1.7 | 6064
CN(C)S(=O)(=O)c1ccc(C(=O)Nc2ccccc2F)cc1 | -28.9 | 5.9 | -0.7 | -1.6 | 1.0 | 16551*
CCOC(=O)N1CCN(C(=O)COc2ccc(S(=O)(=O)NCC(C)C)cc2C)CC1 | -3.8 | 3.2 | -1.5 | -0.6 | -3.3 | 21204*
Cc1cccc(NS(=O)(=O)c2ccc(C)c(C(=O)NCC(c3cccs3)N(C)C)c2)c1 (stereo not given) | . | -5.1 | 3.1 | -2.3 | ? | ?
C#CCNC(=O)C1=C[C@@H](c2coc3ccccc3c2=O)C[C@@H](OCc2ccc(CO)cc2)O1 | 10.3 | 7.3 | 0.4 | -1.3 | -1.7 | 3964
O=C(CS(=O)c1cccc(C(F)(F)F)c1)Nc1ccccc1Cl (stereo not given) | 28.7 | 11.6 | -1.5 | -1.6 | -1.0 | 22990*
O=C(CSc1nnnn1-c1ccccc1)N1CCc2ccccc2C1 | 9.9 | 1.9 | -0.6 | -1.6 | -0.2 | 22363*
COc1ccc(C(=O)N2CCC(C(=O)c3ccc(F)cc3)CC2)cc1 | -5.3 | 15.0 | 0.8 | -2.0 | 4.1 | 9120
COc1ccccc1NC(=O)/C(=N/OCc1ccc(F)cc1)C(C)=O | 14.4 | 74.6* | 0.0 | -0.4 | -3.3 | 2209

Assay outcomes (PubChem BioAssay)
